From PubChem BioAssay AID1159580 (chemical genetic matrix, 2015)
Values joined by “and” are separate entries in the source; they are usually repeats but may differ in a detail not shown here. Equal entries are not always repeated. Hit rate of the full screen: of about 5,500 compounds, about 2,000 (36%) were called active. About 18% were inconclusive and are not listed. Rule as the data show it: active = normalized growth mostly below about 0.91 (no sharp cut-off); inconclusive = no clear call, values can overlap the other calls; inactive = mostly above about 0.92. The list shows a part of the results.

Test: chemical genetic growth profiling, strain panel (AID 1159580);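 also: tested at 20 µM; growth read once vehicle control cultures reached saturation at 30 °C; 1 = growth at the plate median or of vehicle wells; lower values mean less growth of the strain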
Conditions: growth OD

Measured: normalized growth

NS(=O)(=O)c1cc2c(cc1Cl)NC=NS2(=O)=O
inactive: S. cerevisiae deletion strains, locus YJR075W, strain HOC1, stronger effect = lower value 1.02 | S. cerevisiae deletion strains, locus YKL009W, strain mrt4, stronger effect = lower value 1.02 | S. cerevisiae deletion strains, locus YKL068W, stronger effect = lower value 0.998 | S. cerevisiae deletion strains, locus YKL085W, strain MDH1 (second series), stronger effect = lower value 0.998 | S. cerevisiae deletion strains, locus YKL085W, strain MDH1, stronger effect = lower value 0.998 | S. cerevisiae deletion strains, locus YKL160W, strain elf1, stronger effect = lower value 1.01 | S. cerevisiae deletion strains, locus YKL190W, strain CNB1, stronger effect = lower value 1.01 | S. cerevisiae deletion strains, locus YKR001C, strain vps1, stronger effect = lower value 0.988 | S. cerevisiae deletion strains, locus YKR026C, strain gcn3, stronger effect = lower value 0.98 | S. cerevisiae deletion strains, locus YKR091W, strain srl3, stronger effect = lower value 1.01 | S. cerevisiae deletion strains, locus YLL001W, strain dnm1, stronger effect = lower value 1.01 | S. cerevisiae deletion strains, locus YLL026W, stronger effect = lower value 0.99 | S. cerevisiae deletion strains, locus YLL041C, strain sdh2, stronger effect = lower value 1 | S. cerevisiae deletion strains, locus YLR027C, strain aat2, stronger effect = lower value 1.01 | S. cerevisiae deletion strains, locus YLR039C, strain RIC1, stronger effect = lower value 1.02 | S. cerevisiae deletion strains, locus YLR058C, strain SHM2, stronger effect = lower value 1.01 | S. cerevisiae deletion strains, locus YLR102C, strain apc9, stronger effect = lower value 0.99 | S. cerevisiae deletion strains, locus YLR113W, strain HOG1, stronger effect = lower value 0.939 | S. cerevisiae deletion strains, locus YLR221C, strain rsa3, stronger effect = lower value 0.994 | S. cerevisiae deletion strains, locus YLR258W, strain gsy2, stronger effect = lower value 1.01 | S. cerevisiae deletion strains, locus YLR262C, strain YPT6 (second series), stronger effect = lower value 1 | S. cerevisiae deletion strains, locus YLR262C, strain YPT6, stronger effect = lower value 1.02 | S. cerevisiae deletion strains, locus YLR268W, strain sec22, stronger effect = lower value 0.996 | S. cerevisiae deletion strains, locus YLR320W, strain mms22, stronger effect = lower value 0.988 | S. cerevisiae deletion strains, locus YLR330W, strain CHS5, stronger effect = lower value 1.01 | S. cerevisiae deletion strains, locus YLR342W, strain FKS1 (second series), stronger effect = lower value 1.02 | S. cerevisiae deletion strains, locus YLR342W, strain FKS1, stronger effect = lower value 0.999 | S. cerevisiae deletion strains, locus YLR357W, strain rsc2, stronger effect = lower value 0.985 | S. cerevisiae deletion strains, locus YLR370C, strain arc18, stronger effect = lower value 1 | S. cerevisiae deletion strains, locus YLR371W, strain rom2, stronger effect = lower value 0.997 | S. cerevisiae deletion strains, locus YLR384C, strain iki3, stronger effect = lower value 1.01 | S. cerevisiae deletion strains, locus YLR418C, strain cdc73, stronger effect = lower value 1.02 | S. cerevisiae deletion strains, locus YML016C, strain PPZ1, stronger effect = lower value 1 | S. cerevisiae deletion strains, locus YML032C, strain rad52, stronger effect = lower value 0.982 | S. cerevisiae deletion strains, locus YML120C, strain ndi1, stronger effect = lower value 0.994 | S. cerevisiae deletion strains, locus YML124C, strain tub3, stronger effect = lower value 0.996 | S. cerevisiae deletion strains, locus YMR058W, strain fet3, stronger effect = lower value 1 | S. cerevisiae deletion strains, locus YMR078C, strain ctf18, stronger effect = lower value 0.984 | S. cerevisiae deletion strains, locus YMR125W, strain sto1, stronger effect = lower value 0.998 | S. cerevisiae deletion strains, locus YMR129W, stronger effect = lower value 1 | S. cerevisiae deletion strains, locus YMR205C, strain PFK2, stronger effect = lower value 1 | S. cerevisiae deletion strains, locus YMR223W, strain ubp8, stronger effect = lower value 1 | S. cerevisiae deletion strains, locus YMR231W, strain pep5, stronger effect = lower value 0.999 | S. cerevisiae deletion strains, locus YMR263W, strain SAP30, stronger effect = lower value 1.02 and 0.996 | S. cerevisiae deletion strains, locus YMR307W, strain GAS1, stronger effect = lower value 0.978 and 1.01 | S. cerevisiae deletion strains, locus YNL067W, strain RPL9B, stronger effect = lower value 1.01 | S. cerevisiae deletion strains, locus YNL071W, strain lat1, stronger effect = lower value 0.999 | S. cerevisiae deletion strains, locus YNL128W, strain TEP1, stronger effect = lower value 1.02 | S. cerevisiae deletion strains, locus YNL153C, strain GIM3, stronger effect = lower value 1.02 | S. cerevisiae deletion strains, locus YNL175C, strain NOP13, stronger effect = lower value 0.975 | S. cerevisiae deletion strains, locus YNL183C, strain NPR1, stronger effect = lower value 0.907 | S. cerevisiae deletion strains, locus YNL197C, strain WHI3, stronger effect = lower value 0.969 | S. cerevisiae deletion strains, locus YNL209W, strain ssb2, stronger effect = lower value 1.01 | S. cerevisiae deletion strains, locus YNL224C, strain SQS1, stronger effect = lower value 0.987 | S. cerevisiae deletion strains, locus YNL233W, strain BNI4, stronger effect = lower value 1.02 | S. cerevisiae deletion strains, locus YNL248C, strain rpa49, stronger effect = lower value 1.04 | S. cerevisiae deletion strains, locus YNL250W, strain rad50, stronger effect = lower value 0.989 | S. cerevisiae deletion strains, locus YNL271C, strain bni1, stronger effect = lower value 0.982 | S. cerevisiae deletion strains, locus YNL298W, strain CLA4, stronger effect = lower value 1 | S. cerevisiae deletion strains, locus YNL307C, strain MCK1, stronger effect = lower value 1.01 | S. cerevisiae deletion strains, locus YNL322C, strain KRE1 (second series), stronger effect = lower value 1.01 | S. cerevisiae deletion strains, locus YNL322C, strain KRE1, stronger effect = lower value 1.01 | S. cerevisiae deletion strains, locus YNR049C, strain mso1, stronger effect = lower value 1.01 | S. cerevisiae deletion strains, locus YNR052C, strain pop2, stronger effect = lower value 0.996 | S. cerevisiae deletion strains, locus YOL006C, strain TOP1, stronger effect = lower value 1.05 | S. cerevisiae deletion strains, locus YOL012C, strain htz1 0.596 | S. cerevisiae deletion strains, locus YOL147C, strain pex11, stronger effect = lower value 1 | S. cerevisiae deletion strains, locus YOR001W, strain rrp6, stronger effect = lower value 1.02 | S. cerevisiae deletion strains, locus YOR061W, strain CKA2, stronger effect = lower value 1.01 | S. cerevisiae deletion strains, locus YOR069W, strain VPS5, stronger effect = lower value 1 | S. cerevisiae deletion strains, locus YOR070C, strain gyp1, stronger effect = lower value 1.01 | S. cerevisiae deletion strains, locus YOR080W, strain dia2, stronger effect = lower value 0.986 | S. cerevisiae deletion strains, locus YOR083W, strain WHI5 (second series), stronger effect = lower value 0.968 | S. cerevisiae deletion strains, locus YOR083W, strain WHI5, stronger effect = lower value 0.989 | S. cerevisiae deletion strains, locus YOR106W, strain vam3, stronger effect = lower value 1 | S. cerevisiae deletion strains, locus YOR136W, strain idh2, stronger effect = lower value 0.999 | S. cerevisiae deletion strains, locus YOR144C, strain elg1, stronger effect = lower value 0.998 | S. cerevisiae deletion strains, locus YOR184W, strain ser1, stronger effect = lower value 1 | S. cerevisiae deletion strains, locus YOR231W, strain MKK1, stronger effect = lower value 0.979 | S. cerevisiae deletion strains, locus YOR265W, strain rbl2, stronger effect = lower value 1 | S. cerevisiae deletion strains, locus YOR270C, strain vph1, stronger effect = lower value 1.02 | S. cerevisiae deletion strains, locus YOR290C, strain snf2, stronger effect = lower value 0.996 | S. cerevisiae deletion strains, locus YOR316C, strain cot1, stronger effect = lower value 1 | S. cerevisiae deletion strains, locus YPL051W, strain arl3, stronger effect = lower value 1 | S. cerevisiae deletion strains, locus YPL055C, strain LGE1, stronger effect = lower value 1.04 and 0.991 | S. cerevisiae deletion strains, locus YPL078C, strain atp4, stronger effect = lower value 1 | S. cerevisiae deletion strains, locus YPL106C, strain sse1, stronger effect = lower value 1.01 | S. cerevisiae deletion strains, locus YPL240C, strain hsp82, stronger effect = lower value 1 | S. cerevisiae deletion strains, locus YPL241C, strain CIN2, stronger effect = lower value 1.01 | S. cerevisiae deletion strains, locus YPL256C, strain CLN2, stronger effect = lower value 0.932 | S. cerevisiae deletion strains, locus YPR119W, strain clb2, stronger effect = lower value 0.997 | S. cerevisiae deletion strains, locus YPR141C, strain kar3, stronger effect = lower value 0.997 | S. cerevisiae deletion strains, locus YPR163C, strain tif3, stronger effect = lower value 0.998 | S. cerevisiae deletion strains, locus YPR167C, strain met16, stronger effect = lower value 1 | S. cerevisiae deletion strains, strain wtn01, stronger effect = lower value 1 | S. cerevisiae strains, strain wild type, stronger effect = lower value 1.02
